Data published in PubChem BioAssay (Tox21).
Where “and” joins values, the source holds several entries; their conditions need not be identical. Equal values may be shown once. Records with an inconclusive call do not appear. Entries that show only a call come without a potency. The source holds several records for some structures; these can differ, active in one and inactive in another. Calls of active or inactive are those of the source. Unless noted, calls follow the shape of the dose curve; as a rule, active = well fitted curve in the direction sought with a large enough effect in the repeat runs; inconclusive = weak or mixed curves; inactive = no such curve, though single readings can be large; an effect the other way counts as inactive or inconclusive.

Tests used:
[1] = qHTS assay to identify small molecule antagonists of the estrogen receptor alpha (ER-alpha) signaling pathway using the BG1 cell line in the presence of 0.1 nM 17-beta-estradiol - cell viability counter screen (AID 1259241); also: nearly all actives have a fitted effect of over 40% in size; also: potency is read from the fitted curve at half-maximal effect
Outline: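 Following 5 days in phenol red-free medium with charcoal-stripped serum, VM7Luc4E2 cells received test compounds alongside 0.1 nM 17beta-estradiol (final) at 37C for 22 hr. Live cells were then quantified via protease-substrate fluorescence.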

[2] = qHTS assay to identify small molecule antagonists of the androgen receptor (AR) signaling pathway using the MDA cell line in the presence of 0.5 nM R1881 - cell viability counter screen (AID 1259242); also: nearly all actives have a fitted effect of over 45% in size; also: potency is read from the fitted curve at half-maximal effect
Outline: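 MDA-kb2 cells (human breast carcinoma, stably carrying MMTV-luciferase reporter) were exposed to compounds with 0.5 nM R1881 (final) for 16 hr at 37C, 0% CO2; viability then read as live-cell protease fluorescence (CellTiter-Fluor, 30 min) in the same wells.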

[3] = molecular target: Estrogen receptor (Homo sapiens) (UniProt P03372); assay: qHTS assay to identify small molecule antagonists of the estrogen receptor alpha (ER-alpha) signaling pathway using the BG1 cell line in the presence of 0.1 nM 17-beta-estradiol (AID 1259244); also: nearly all actives have a fitted effect of over 50% in size; also: potency is read from the fitted curve at half-maximal effect
Outline: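 VM7Luc4E2 cells (endogenous full-length ER-alpha, stable 4xERE-luciferase) were grown 5 days in phenol red-free medium with charcoal-stripped FBS, then exposed 22 h at 37C to compounds plus 0.1 nM (final) 17beta-estradiol; ONE-Glo luminescence read-out.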

[4] = qHTS assay to identify small molecule phospholipidosis (PLD) inducers (AID 1259344; active = well fitted curve in the direction sought with a large enough effect; an effect the other way counts as inactive or inconclusive)
Outline: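 HepG2 cells, 900/well, treated with compound plus LipidTOX Red for 24 h at 37 C; amiodarone positive and DMSO negative controls. Fixed with paraformaldehyde/Hoechst, then high-content imaging scored LipidTOX pit count and integrated intensity per well and per cell.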

[5] = qHTS assay to identify small molecule HDAC inhibitors (AID 1259364); also: nearly all actives have a fitted effect of over 45% in size; also: potency is read from the fitted curve at half-maximal effect
Outline: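 Wild-type HCT-116 cells were plated overnight, exposed to compounds for 2 h at 37 °C, then given HDAC-Glo class I/II luminogenic reagent for 30 min at room temperature before luminescence was read.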

[6] = qHTS assay to identify small molecule HDAC inhibitors - cell viability counter screen (AID 1259365); also: nearly all actives have a fitted effect of over 50% in size; also: potency is read from the fitted curve at half-maximal effect
Outline: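 HCT-116 wild-type, overnight attachment; 2hr drug exposure, 37C; CellTiter-Glo luminescent ATP readout after 30min RT.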

[7] = qHTS assay to identify small molecule agonists of the sonic hedgehog signaling (Shh) pathway - cell viability counter screen (AID 1259366); also: nearly all actives have a fitted effect of over 50% in size; also: potency is read from the fitted curve at half-maximal effect
Outline: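 Compounds in DMSO were pin-transferred onto 3T3 Gli1-Luc cells that had settled 4hr; plates then stood 24hr at 37C and 5% CO2. One hour before the end, CellTiter-Fluor was added and fluorescence recorded.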

[8] = qHTS assay to identify small molecule antagonists of the sonic hedgehog signaling (Shh) pathway - cell viability counter screen (AID 1259367); also: nearly all actives have a fitted effect of over 55% in size; also: potency is read from the fitted curve at half-maximal effect
Outline: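 NIH/3T3-derived Gli1-Luc reporter cells, 2,000/well, plated 4 hr before compound addition, then stimulated with conditioned medium for 24 hr at 37C. Viability measured in the same wells by CellTiter-Fluor fluorescence, reagent added at 23 hr for 1 hr.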

[9] = qHTS assay to identify small molecule agonists of the sonic hedgehog signaling (Shh) pathway (AID 1259368; calls by dose curve; also: series mostly up to about 92 µM; nearly all actives have a fitted effect of over 15% in size)
Outline: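 NIH/3T3-derived 3T3Gli1-Luc cells carrying a stably integrated Gli1 response element–firefly luciferase reporter were plated, left 4 hr at 37 C, then given compounds in DMSO for 24 hr. Luminescence was read 30 min after adding luciferase reagent.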

[10] = molecular target: Androgen receptor (Homo sapiens) (UniProt P10275); assay: qHTS assay to identify small molecule antagonists of the androgen receptor (AR) signaling pathway using the MDA cell line in the presence of 0.5 nM R1881 (AID 1259243); also: nearly all actives have a fitted effect of over 50% in size; also: potency is read from the fitted curve at half-maximal effect
Outline: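 MDA-kb2 human breast carcinoma cells carrying an MMTV-luciferase reporter (AR- and GR-responsive) were plated, rested 5 hr at 37C, dosed with compounds, then stimulated with 0.5 nM R1881 (final) for 16 hr; luminescence was read after ONE-Glo.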

Chain of Estrogen receptor (Homo sapiens) (P03372 whole entry, looked up): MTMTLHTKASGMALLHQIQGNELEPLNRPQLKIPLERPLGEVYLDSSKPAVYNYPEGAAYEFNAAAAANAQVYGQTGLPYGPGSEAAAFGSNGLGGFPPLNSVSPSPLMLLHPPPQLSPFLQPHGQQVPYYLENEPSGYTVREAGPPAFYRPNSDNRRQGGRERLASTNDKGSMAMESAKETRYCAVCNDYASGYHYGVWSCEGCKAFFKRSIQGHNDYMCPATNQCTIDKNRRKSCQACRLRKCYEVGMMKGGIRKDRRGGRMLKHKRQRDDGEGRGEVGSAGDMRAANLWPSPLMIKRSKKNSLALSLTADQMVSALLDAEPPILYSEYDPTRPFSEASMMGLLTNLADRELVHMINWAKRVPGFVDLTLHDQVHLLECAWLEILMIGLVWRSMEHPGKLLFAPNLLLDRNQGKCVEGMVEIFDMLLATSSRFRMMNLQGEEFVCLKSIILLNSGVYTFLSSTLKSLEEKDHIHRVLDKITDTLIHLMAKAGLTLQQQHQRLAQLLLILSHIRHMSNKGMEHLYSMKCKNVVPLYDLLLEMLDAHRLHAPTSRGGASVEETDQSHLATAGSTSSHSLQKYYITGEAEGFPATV
Chain of Androgen receptor (Homo sapiens) (P10275 whole entry, looked up): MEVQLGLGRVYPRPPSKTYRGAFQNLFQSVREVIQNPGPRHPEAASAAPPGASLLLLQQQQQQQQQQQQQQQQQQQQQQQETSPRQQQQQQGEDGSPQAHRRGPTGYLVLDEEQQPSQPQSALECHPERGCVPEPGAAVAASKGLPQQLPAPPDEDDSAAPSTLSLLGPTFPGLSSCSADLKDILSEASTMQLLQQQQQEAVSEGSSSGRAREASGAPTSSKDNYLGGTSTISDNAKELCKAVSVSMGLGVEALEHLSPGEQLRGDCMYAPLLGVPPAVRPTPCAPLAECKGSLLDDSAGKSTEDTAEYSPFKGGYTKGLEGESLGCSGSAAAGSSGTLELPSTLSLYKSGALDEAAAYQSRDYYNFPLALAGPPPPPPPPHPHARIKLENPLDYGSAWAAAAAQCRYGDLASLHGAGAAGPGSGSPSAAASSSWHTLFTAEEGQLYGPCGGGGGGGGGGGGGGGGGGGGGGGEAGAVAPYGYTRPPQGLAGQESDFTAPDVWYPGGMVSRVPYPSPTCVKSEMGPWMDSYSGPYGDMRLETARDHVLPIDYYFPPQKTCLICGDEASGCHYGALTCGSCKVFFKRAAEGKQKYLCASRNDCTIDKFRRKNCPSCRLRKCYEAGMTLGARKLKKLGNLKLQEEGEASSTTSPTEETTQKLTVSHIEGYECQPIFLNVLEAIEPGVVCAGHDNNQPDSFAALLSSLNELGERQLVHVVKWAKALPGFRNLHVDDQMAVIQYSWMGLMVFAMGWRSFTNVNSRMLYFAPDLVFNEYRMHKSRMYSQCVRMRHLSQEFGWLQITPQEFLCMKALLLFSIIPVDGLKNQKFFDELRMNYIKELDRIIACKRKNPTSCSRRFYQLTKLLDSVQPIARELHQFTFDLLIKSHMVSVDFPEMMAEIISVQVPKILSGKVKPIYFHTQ

SMILES	Potency [1]	Potency [2]	Potency [3]	Potency [4]	Potency [5]	Potency [6]	Potency [7]	Potency [8]	Potency [9]	Potency [10]
CC(=O)N[C@@H](CS)C(=O)O	inactive	inactive	inactive	inactive	inactive	inactive	inactive	inactive	inactive	
CN1C(=O)c2ccc([N+](=O)[O-])cc2C1=O	inactive	inactive	inactive		inactive	inactive	inactive	inactive	inactive	inactive
CC(C)(O)CCC(C)(C)O	inactive	inactive	inactive		inactive	inactive	inactive	inactive	inactive	inactive
NC(=Nc1ccccc1)Nc1ccccc1	inactive	inactive	10.9 µM (active)	inactive	686 nM (active) and inactive	inactive	inactive	inactive	inactive	
CCCCCCCCCCCCCC[P+](CCCC)(CCCC)CCCC	60.8 µM (active) and 30.6 µM (active)	27.1 µM (active) and 21.7 µM (active)	2.71 µM (active) and 4.33 µM (active)		inactive	68.2 µM (active) and 68.6 µM (active)	27.1 µM (active)	30.5 µM (active) and 30.6 µM (active)	inactive	1.08 µM (active) and 1.72 µM (active)
CCN(CC)C(=S)SSC(=S)N(CC)CC	inactive	inactive	243 nM (active) and 279 nM (active)	inactive	inactive	inactive	243 nM (active) and 99.2 nM (active) and 596 nM (active)	433 nM (active) and 1.25 µM (active) and 2.66 µM (active)	inactive	122 nM (active) and 39.5 nM (active) and 106 nM (active)
Nc1cc(Cl)c(-c2cc(Cl)c(N)cc2Cl)cc1Cl	inactive	inactive	24.3 µM (active) and 34.4 µM (active)		inactive			54.4 µM (active) and 38.6 µM (active)	inactive	4.32 µM (active) and 2.17 µM (active)
COc1cc(C(=S)N2CCOCC2)ccc1O	inactive	inactive	inactive	inactive	inactive	inactive	inactive	inactive	inactive	inactive
CC1=CC(=O)c2ccccc2C1=O	48.6 µM (active)	43.3 µM (active)	30.6 µM (active) and 29.8 µM (active)	inactive	inactive	68.6 µM (active) and inactive	13.7 µM (active) and 13.3 µM (active)	27.3 µM (active) and 13.3 µM (active)	inactive	21.7 µM (active) and 29.8 µM (active)
C#CC(C)(CC)OC(=O)c1ccccc1C(=O)O (centres undefined)	inactive	inactive	inactive		inactive		inactive	inactive	inactive	inactive
CC(=O)Nc1ccc(C(=O)CCl)cc1	inactive	inactive and 54.5 µM (active)			inactive	inactive	21.7 µM (active)	inactive	inactive	inactive and 54.5 µM (active)
O=Cc1ccc(Cl)cc1	inactive	inactive			inactive		inactive	inactive	inactive	inactive
CCc1ccc(C(c2ccc(CC)cc2)C(Cl)Cl)cc1	inactive	inactive	inactive		inactive	inactive	inactive	inactive	inactive	49.3 µM (active)
CC(C)CCOCc1ccccc1	inactive	inactive	inactive		inactive	inactive	inactive	inactive	inactive	inactive
CCN(CC)C(=O)Nc1ccc(OCC(O)CNC(C)(C)C)c(C(C)=O)c1 (centres undefined)	inactive	inactive	inactive	inactive	inactive	inactive	inactive	inactive	inactive	inactive
Cc1cc(OCCOCC[N+](C)(C)Cc2ccccc2)ccc1C(C)(C)CC(C)(C)C	inactive	43 µM (active) and 26.6 µM (active)	60.8 µM (active) and 29.8 µM (active)	inactive	inactive	inactive	48.3 µM (active)		inactive	13.6 µM (active) and 13.3 µM (active)
CCOc1ccccc1C(N)=O	inactive	inactive	inactive	inactive	inactive	inactive	inactive	inactive	inactive	inactive
OCC(CO)N[C@H]1C[C@](O)(CO)[C@@H](O)[C@H](O)[C@H]1O	inactive	inactive	inactive	inactive	inactive		inactive	inactive	inactive	inactive
BrC1CCC(Br)C(Br)CCC(Br)C(Br)CCC1Br (centres undefined)	inactive	inactive	inactive		inactive	inactive	inactive	inactive	inactive	inactive
O=C(O)Cn1cnnn1	inactive	inactive	inactive		inactive	inactive	inactive	inactive	inactive	inactive
